Test results: PubChem BioAssay (NCATS)
Records with an inconclusive call do not appear. The source made the active and inactive calls. Unless noted, calls follow the shape of the dose curve; as a rule, active = well fitted inhibition curve with a large enough effect; inconclusive = small, poorly fitted or top-dose-only effect; inactive = flat fitted curve, though single readings scatter.

Tests used:
[1] = AP1 Signaling Pathway (AID 357; active = well fitted curve in either direction with a large enough effect, not every such curve was filed as active; also: % is scaled to controls: 0 for no effect and ±100 for the full control effect)
How it was run: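 In this screen, ME-180 cells in Opti-MEM with 0.5% dialyzed FBS received EC50 EGF and compound titrations for 5 h. AP-1 reporter beta-lactamase was detected via CCF4 ratio, giving AC50 for positive and negative modulators.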

[2] = target: Cytochrome P450 1A2 (Homo sapiens) (UniProt P05177); experiment: p450-cyp1a2 (AID 410; calls by dose curve; also: potency is read from the fitted curve at half-maximal effect;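 as to activity change, negative = inhibition: -100% = full effect of reference inhibitor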)
How it was run: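 Read-out is luminescence from luciferin produced by CYP1A2 demethylation of Luciferin-ME (100uM, at Km). Detection reagent stopped the 60 min NADPH-dependent reaction; signals were normalized to 57 uM furafylline.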

[3] = NFAT Signaling Pathway (AID 444; active = well fitted curve in either direction with a large enough effect, not every such curve was filed as active;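 also: carbachol stimulus at about its EC50 of 1 µM final; % is scaled to controls: 0 for no effect and ±100 for the full control effect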); details: Jurkat NFAT-bla M1, carbachol, beta-lactamase ratio, 5 h; at 17.2 µM (top of the series) unless noted
How it was run: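 Read-out: CCF4 FRET ratio (460 nm/530 nm) after 1 h RT dye loading, used for %activity and AC50 from titration series. Cells: Jurkat NFAT-β-lactamase/M1 line, treated with compound plus 1 uM carbachol for 5 h, 37 °C.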

[4] = Stat Signaling Pathway (AID 446; active = well fitted curve in either direction with a large enough effect, not every such curve was filed as active;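 also: ME-180 cervical cancer cells given 40 pM IL-6 alongside compound; SIE-controlled beta-lactamase reporter measured as 460/530 nm FRET emission ratio; % is scaled to controls: 0 for no effect and ±100 for the full control effect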)
How it was run: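 Normalization used AC90 stimulation (300 pM IL-6) and AC90 inhibition (125 nM pan-JAK inhibitor at 40 pM IL-6). The underlying signal is SIE-driven beta-lactamase in ME-180 cells after 5 h IL-6 exposure with compound.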

[5] = target: Glucocorticoid receptor (Homo sapiens) (UniProt P04150); experiment: GR-EFC Redistribution (AID 451; calls by dose curve; also: potency is read from the fitted curve at half-maximal effect); details: CHO-K1 GR-EFC translocation, beta-gal luminescence, 2 h
How it was run: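 Translocation of GR-ED fusion to nuclear EA restores b-gal, read by luminescence after 1 h room-temperature detection. Engineered CHO-K1 biosensor cells, 1,000/well, exposed 2 h at 37 C to titrations up to 46 uM final.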

[6] = target: Mitogen-activated protein kinase 10 (Mus musculus) (UniProt Q61831); experiment: JNK3 AlphaScreen Assay (AID 530; active = well fitted curve in either direction with a large enough effect, not every such curve was filed as active;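 also: kinase came from lysate of stimulated human HepG2 cells; signal reports phosphorylation of biotinylated GST-cJun 1-79 at Ser73 with 10 µM ATP; % is scaled to controls: 0 for no effect and ±100 for the full control effect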)
How it was run: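 Kinase buffer: 20 mM Tris-HCl pH 7.6, 10 mM MgCl2, 1 mM DTT, 0.1 mM Na3VO4, 0.01% Tween-20; ATP 10 uM. Substrate biotin-GST-cJun(1-79), enzyme from activated HepG2 lysates. Detection by Ser73 phospho-antibody AlphaScreen.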

[7] = target: 3',5'-cyclic-AMP phosphodiesterase 4B (Homo sapiens) (UniProt Q07343); experiment: qHTS Assay for Inhibitors of PDE-IV (AID 607; active = well fitted activation curve with a large enough effect in the main read-out, with a control signal flat, not every such curve was filed as active; also: % of control where 0% means no effect)
How it was run: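 HEK293 ACTOne cells with CNG channel (1000/well), endogenous PDE4; membrane potential dye, compounds up to 22.9 uM final. Fluorescence Ex 535/Em 590; RO 20-1724 (100 uM final) as reference.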

[8] = qHTS Assay for Lipid Storage Modulators (AID 1519; calls by dose curve); details: Drosophila S3 cells, BODIPY lipid droplet/cell ratio, laser cytometry, cells loaded with oleic acid
How it was run: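 Cells seeded at 5,000 per well were treated with compounds over a concentration series and loaded with oleic acid (400 uM, as added). Lipid droplet fluorescence (488 nm excitation, 500-530 nm channel) was read by laser-scanning cytometry and normalized to 20 uM Triacsin C.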

[9] = target: Ubiquitin carboxyl-terminal hydrolase 1 (Homo sapiens) (UniProt O94782); experiment: Inhibitors of USP1/UAF1: Pilot qHTS (AID 504865);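 also: rhodamine fluorescence freed from ubiquitin-rhodamine substrate followed over time; top concentration of the series differs between compounds; % is scaled to controls: 0 for no effect and ±100 for the full control effect; nearly all actives have a fitted effect of over 35% in size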
How it was run: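 Enzyme-free wells gave the negative control, while test wells held 1nM USP1/UAF1 preincubated with compound for 15 min at room temperature. Ub-Rho at 150nM final started the reaction, and fluorescence at 480/540 nm was recorded kinetically.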

[10] = target: Glucocorticoid receptor (Homo sapiens) (UniProt P04150); experiment: GR-GFP Redistribution (AID 450;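 active = compounds whose dose series gives a full or clear partial fitted curve of increased nuclear translocation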; also: potency is read from the fitted curve at half-maximal effect); details: U2OS GR-GFP nuclear translocation, laser cytometry, 2 h
[11] = target: Luciferin 4-monooxygenase (Photinus pyralis) (UniProt P08659); experiment: Biochemical firefly luciferase enzyme assay for NPC (AID 624030);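 also: purified P. pyralis luciferase at 10 nM with luciferin and ATP substrate; 0% = DMSO and -100% = full luciferase inhibition by PTC124 control; nearly all actives have a fitted effect of over 70% in size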
How it was run: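 Direct inhibition of firefly luciferase enzyme (10 nM final, 50 mM Tris Acetate) assessed by luminescence within 5 minutes. Percent activity scaled between DMSO and PTC124 positive control, with concentration-effect curves classified by fit quality and response.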

[12] = qHTS profiling for inhibitors of Plasmodium falciparum proliferation (AID 504749);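 also: 0% = DMSO vehicle and full inhibition = artemisinin control; nearly all actives have a fitted effect of over 60% in size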; details: P. falciparum in erythrocytes, SYBR Green DNA, 72 h, at 12.8 µM (top of the series)
How it was run: (§1)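 In a 72 h erythrocytic culture (37 C, humidified, 5% CO2) at 2.5% hematocrit and 0.3% starting parasitemia, compounds were tested; SYBR Green I in detergent lysis buffer stained parasite DNA overnight.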

[13] = tested on: C2A; experiment: as above; details: P. falciparum in erythrocytes, SYBR Green DNA, 72 h; series mostly up to 12.8 µM
How it was run: as §1

[14] = tested on: CP217; experiment: as above; details: P. falciparum in erythrocytes, SYBR Green DNA, 72 h; series mostly up to 12.8 µM
How it was run: as §1

[15] = tested on: CP238; experiment: as above; details: P. falciparum in erythrocytes, SYBR Green DNA, 72 h; series mostly up to 12.8 µM
How it was run: as §1

[16] = tested on: CP250; experiment: as above; details: P. falciparum in erythrocytes, SYBR Green DNA, 72 h; series mostly up to 12.8 µM
How it was run: as §1

[17] = tested on: FAB9; experiment: as above; details: P. falciparum in erythrocytes, SYBR Green DNA, 72 h; series mostly up to 12.8 µM
How it was run: as §1

[18] = tested on: JCK; experiment: as above; details: P. falciparum in erythrocytes, SYBR Green DNA, 72 h; series mostly up to 12.8 µM
How it was run: as §1

[19] = tested on: PC49; experiment: as above; details: P. falciparum in erythrocytes, SYBR Green DNA, 72 h; series mostly up to 12.8 µM
How it was run: as §1

[20] = tested on: SC27B; experiment: as above; details: P. falciparum in erythrocytes, SYBR Green DNA, 72 h; series mostly up to 12.8 µM
How it was run: as §1

[21] = measured here: cell count channel max response
[22] = measured here: lipid channel max response

Sequence of Ubiquitin carboxyl-terminal hydrolase 1 (Homo sapiens) (O94782 whole entry, looked up): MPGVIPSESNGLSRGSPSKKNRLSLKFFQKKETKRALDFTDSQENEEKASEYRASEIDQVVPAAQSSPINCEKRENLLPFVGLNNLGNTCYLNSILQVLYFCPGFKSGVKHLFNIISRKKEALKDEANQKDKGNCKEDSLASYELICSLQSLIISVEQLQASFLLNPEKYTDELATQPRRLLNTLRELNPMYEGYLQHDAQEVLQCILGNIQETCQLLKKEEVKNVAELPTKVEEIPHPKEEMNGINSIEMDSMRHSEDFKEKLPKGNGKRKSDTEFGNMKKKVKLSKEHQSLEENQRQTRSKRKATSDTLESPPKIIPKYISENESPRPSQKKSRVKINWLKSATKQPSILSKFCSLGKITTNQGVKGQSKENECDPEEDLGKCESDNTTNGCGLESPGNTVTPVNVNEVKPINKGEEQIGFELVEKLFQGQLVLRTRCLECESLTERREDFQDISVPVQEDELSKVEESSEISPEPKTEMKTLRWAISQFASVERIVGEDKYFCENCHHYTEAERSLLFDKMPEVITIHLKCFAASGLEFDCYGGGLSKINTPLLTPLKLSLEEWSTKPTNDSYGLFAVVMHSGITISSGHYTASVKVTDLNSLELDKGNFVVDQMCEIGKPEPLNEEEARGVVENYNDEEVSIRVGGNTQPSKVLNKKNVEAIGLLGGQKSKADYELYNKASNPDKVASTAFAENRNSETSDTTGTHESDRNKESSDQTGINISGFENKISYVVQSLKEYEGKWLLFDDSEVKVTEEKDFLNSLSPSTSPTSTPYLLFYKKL
Sequence of Luciferin 4-monooxygenase (Photinus pyralis) (P08659 whole entry, looked up): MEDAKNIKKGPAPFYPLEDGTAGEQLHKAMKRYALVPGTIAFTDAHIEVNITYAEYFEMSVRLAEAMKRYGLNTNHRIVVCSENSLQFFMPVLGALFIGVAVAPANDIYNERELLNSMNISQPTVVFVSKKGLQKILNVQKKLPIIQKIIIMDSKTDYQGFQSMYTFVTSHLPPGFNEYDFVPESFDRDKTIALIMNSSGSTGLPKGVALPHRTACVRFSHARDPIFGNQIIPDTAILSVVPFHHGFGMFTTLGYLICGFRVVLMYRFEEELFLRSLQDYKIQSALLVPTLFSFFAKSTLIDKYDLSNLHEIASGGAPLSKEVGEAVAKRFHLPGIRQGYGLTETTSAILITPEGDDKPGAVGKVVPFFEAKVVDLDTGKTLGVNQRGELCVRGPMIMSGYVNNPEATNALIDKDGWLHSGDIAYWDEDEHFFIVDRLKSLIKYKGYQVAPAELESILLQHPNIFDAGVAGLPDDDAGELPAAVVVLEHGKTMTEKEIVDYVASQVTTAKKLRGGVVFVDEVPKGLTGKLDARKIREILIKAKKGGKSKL
Sequence of Glucocorticoid receptor (Homo sapiens) (P04150 whole entry, looked up, the tested form may be a part): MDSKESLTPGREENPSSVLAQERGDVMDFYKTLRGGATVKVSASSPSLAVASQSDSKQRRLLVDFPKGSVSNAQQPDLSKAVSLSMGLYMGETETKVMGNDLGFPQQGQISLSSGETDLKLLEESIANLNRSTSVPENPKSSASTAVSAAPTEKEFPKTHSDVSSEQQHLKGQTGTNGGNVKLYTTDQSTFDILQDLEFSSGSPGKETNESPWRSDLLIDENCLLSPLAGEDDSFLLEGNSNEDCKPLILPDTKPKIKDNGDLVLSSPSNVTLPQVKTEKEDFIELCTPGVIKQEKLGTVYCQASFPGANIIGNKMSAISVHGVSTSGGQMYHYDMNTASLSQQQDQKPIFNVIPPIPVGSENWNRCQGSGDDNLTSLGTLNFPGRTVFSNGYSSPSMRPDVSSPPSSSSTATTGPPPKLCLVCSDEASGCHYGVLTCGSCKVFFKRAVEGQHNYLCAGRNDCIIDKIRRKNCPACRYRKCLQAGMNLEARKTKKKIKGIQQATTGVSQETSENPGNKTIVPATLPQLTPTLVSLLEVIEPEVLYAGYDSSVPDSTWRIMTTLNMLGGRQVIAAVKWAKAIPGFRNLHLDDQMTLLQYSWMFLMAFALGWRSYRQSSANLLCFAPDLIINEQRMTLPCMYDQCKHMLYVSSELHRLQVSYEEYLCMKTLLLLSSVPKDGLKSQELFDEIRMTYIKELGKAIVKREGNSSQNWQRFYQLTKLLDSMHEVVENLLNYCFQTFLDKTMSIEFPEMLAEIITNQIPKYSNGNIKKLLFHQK
Sequence of Cytochrome P450 1A2 (Homo sapiens) (P05177 whole entry, looked up): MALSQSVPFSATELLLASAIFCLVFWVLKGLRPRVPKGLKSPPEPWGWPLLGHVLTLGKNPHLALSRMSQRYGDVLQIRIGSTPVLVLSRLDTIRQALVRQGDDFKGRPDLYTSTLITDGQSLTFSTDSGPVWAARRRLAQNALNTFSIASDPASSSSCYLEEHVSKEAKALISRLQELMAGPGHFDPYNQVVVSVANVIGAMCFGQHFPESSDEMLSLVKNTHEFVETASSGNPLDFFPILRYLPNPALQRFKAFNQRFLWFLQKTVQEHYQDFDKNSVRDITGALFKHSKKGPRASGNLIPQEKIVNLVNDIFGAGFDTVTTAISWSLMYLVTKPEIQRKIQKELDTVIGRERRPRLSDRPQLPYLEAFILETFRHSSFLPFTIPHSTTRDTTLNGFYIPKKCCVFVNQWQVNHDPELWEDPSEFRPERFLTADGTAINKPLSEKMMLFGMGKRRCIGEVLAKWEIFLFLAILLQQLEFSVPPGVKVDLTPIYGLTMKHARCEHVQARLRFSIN
Sequence of 3',5'-cyclic-AMP phosphodiesterase 4B (Homo sapiens) (Q07343 whole entry, looked up): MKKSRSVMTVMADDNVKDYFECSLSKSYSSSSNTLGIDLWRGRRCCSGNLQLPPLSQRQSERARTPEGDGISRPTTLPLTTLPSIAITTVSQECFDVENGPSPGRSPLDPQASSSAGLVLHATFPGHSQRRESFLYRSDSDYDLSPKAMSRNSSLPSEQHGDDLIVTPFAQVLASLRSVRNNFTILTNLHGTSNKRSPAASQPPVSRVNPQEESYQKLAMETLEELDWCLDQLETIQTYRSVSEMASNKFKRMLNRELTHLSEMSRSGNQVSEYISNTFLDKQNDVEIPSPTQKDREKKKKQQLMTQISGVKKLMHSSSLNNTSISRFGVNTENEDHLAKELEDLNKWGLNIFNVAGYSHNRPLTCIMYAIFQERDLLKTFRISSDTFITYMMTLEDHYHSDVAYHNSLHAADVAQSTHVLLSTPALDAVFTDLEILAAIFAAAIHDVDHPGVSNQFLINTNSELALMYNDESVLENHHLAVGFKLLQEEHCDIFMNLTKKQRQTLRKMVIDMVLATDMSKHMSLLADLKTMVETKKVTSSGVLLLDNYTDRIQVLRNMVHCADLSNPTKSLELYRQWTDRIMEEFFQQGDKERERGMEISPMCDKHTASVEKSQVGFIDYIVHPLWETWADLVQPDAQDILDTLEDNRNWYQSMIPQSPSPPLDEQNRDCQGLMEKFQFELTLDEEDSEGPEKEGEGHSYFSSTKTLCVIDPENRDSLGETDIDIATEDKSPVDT

CNc1ncnc2c1ncn2[C@@H]1O[C@H](CO)[C@@H](O)[C@@H]1O
-18.6%: max response [8, 21]
inactive: outcome [1] | Potency [2] | activity change, negative = inhibition [3] -5.4% | outcome [4] | Potency [5] > 20.6 µM | Potency [6] | outcome [7] | activity change, negative = inhibition ([8]; at 25.7 µM (top of the series)) -4.48% | Potency [9]
-24.1%: max response [8, 22]

CC[C@H](C)C(=O)O[C@@H]1C[C@H](C)C=C2C=C[C@H](C)[C@@H](CC[C@H]3C[C@@H](O)CC(=O)O3)[C@H]21
inactive: outcome [1] | Potency [2] | activity change, negative = inhibition [3] 11.4% | outcome [4] | Potency [5] > 20.6 µM | Potency [6] | outcome [7] | activity change, negative = inhibition ([8]; at 25.7 µM (top of the series)) -5.83% | Potency [9]
-1.87%: max response [8, 21]
-8.58%: max response [8, 22]

COc1cc2c(cc1OC)-c1cc3ccc(OC)c(OC)c3c[n+]1CC2
inactive: outcome [1] | Potency [2] | activity change, negative = inhibition [3] -18.1% | outcome [4] | Potency [5] > 20.6 µM | outcome [7] | activity change, negative = inhibition ([8]; at 25.7 µM (top of the series)) 1.8% | Potency [9]
-7.96%: max response [8, 22]
-8.72%: max response [8, 21]

C=CC1=C(C(=O)O)N2C(=O)[C@@H](NC(=O)/C(=N\OCC(=O)O)c3csc(N)n3)[C@@H]2SC1
9.17%: max response [8, 22]
6.88%: max response [8, 21]
inactive: outcome [1] | Potency [2] | activity change, negative = inhibition [3] -1.88% | outcome [4] | Potency [6] | outcome [7] | activity change, negative = inhibition ([8]; at 25.7 µM (top of the series)) 0.264% | Potency [9] | Potency [11] | activity, negative = inhibition ([12]; parasite line A) -8.61% | activity, negative = inhibition ([12]; parasite line B) -5.96% | Potency [13] | Potency [14] | Potency [15] | Potency [16] | Potency [17] | Potency [18] | Potency [19] | Potency [20]

N#Cc1cccc(-c2cncnc2-n2ccnc2)c1
inactive: outcome [1] | activity change, negative = inhibition [3] -7.66% [at 7.69 µM] | outcome [4] | Potency [5] > 46 µM | Potency [6] | outcome [7] | activity change, negative = inhibition ([8]; at 57.5 µM (top of the series)) 8.24% | Potency [9]
active: Potency [2] 15.8 µM
16.1%: max response [8, 21]
24.6%: max response [8, 22]

CC(=O)OCC(=O)[C@@]1(O)CC[C@@H]2[C@H]3CCC4=CC(=O)C=C[C@]4(C)[C@]3(F)[C@@H](O)C[C@@]21C
inactive: outcome [1] | Potency [2] | activity change, negative = inhibition [3] -2.98% | outcome [4] | Potency [6] | outcome [7] | activity change, negative = inhibition ([8]; at 25.7 µM (top of the series)) 0.563% | Potency [9] | Potency [11] | activity, negative = inhibition ([12]; parasite line A) -3.89% | activity, negative = inhibition ([12]; parasite line B) 16% | Potency [13] | Potency [14] | Potency [15] | Potency [16] | Potency [17] | Potency [18] | Potency [19] | Potency [20]
-0.686%: max response [8, 22]
active: Potency [5] 0.035 µM
15.5%: max response [8, 21]

C[C@H]1CC[C@]2(OC1)O[C@@H]1C[C@@H]3[C@@H]4CC[C@H]5C[C@@H](O)CC[C@]5(C)[C@@H]4CC(=O)[C@@]3(C)[C@H]1[C@@H]2C
inactive: outcome [1] | Potency [2] | activity change, negative = inhibition [3] 0.559% | outcome [4] | Potency [6] | outcome [7] | activity change, negative = inhibition ([8]; at 25.7 µM (top of the series)) -1.95% | Potency [9] | Potency [11] | activity, negative = inhibition ([12]; parasite line A) 11.1% | activity, negative = inhibition ([12]; parasite line B) 13.9% | Potency [13] | Potency [14] | Potency [15] | Potency [16] | Potency [17] | Potency [18] | Potency [19] | Potency [20]
-5.08%: max response [8, 21]
-7.26%: max response [8, 22]

Nc1c(O)cccc1C(=O)C[C@@H](N)C(=O)O
inactive: outcome [1] | Potency [2] | activity change, negative = inhibition [3] -7.19% | outcome [4] | Potency [10] > 20.6 µM | Potency [5] > 20.6 µM | Potency [6] | outcome [7] | activity change, negative = inhibition ([8]; at 25.7 µM (top of the series)) -1.89%
-4.16%: max response [8, 21]
-9.91%: max response [8, 22]

CC(=O)C[C@H](c1ccc([N+](=O)[O-])cc1)c1c(O)c2ccccc2oc1=O
-10.7%: max response [8, 22]
-11.4%: max response [8, 21]
inactive: outcome [1] | Potency [2] | activity change, negative = inhibition [3] -1.36% | outcome [4] | Potency [6] | outcome [7] | activity change, negative = inhibition ([8]; at 25.7 µM (top of the series)) 3.15% | Potency [9] | Potency [11] | activity, negative = inhibition ([12]; parasite line A) 7.55% | activity, negative = inhibition ([12]; parasite line B) 3.6% | Potency [13] | Potency [14] | Potency [15] | Potency [16] | Potency [17] | Potency [18] | Potency [19] | Potency [20]

NS(=O)(=O)c1cc2c(cc1C(F)(F)F)N[C@H](Cc1ccccc1)NS2(=O)=O
-8.69%: max response [8, 21]
-8.81%: max response [8, 22]
active: Potency [2] 15.8 µM
inactive: outcome [1] | activity change, negative = inhibition [3] 17.7% | outcome [4] | Potency [6] | outcome [7] | activity change, negative = inhibition ([8]; at 25.7 µM (top of the series)) 1.42% | Potency [11] | activity, negative = inhibition ([12]; parasite line A) -1.91% | Potency [13] | Potency [14] | Potency [15] | Potency [16] | Potency [17] | Potency [18] | Potency [19] | Potency [20]
